Assay results taken from publication PMC5540273 (PLoS ONE, 2017).

Tests used:
Conditions in all cases: concentration: 1 μM, replicates: in singlicate; n = 1
CAMKK1 = system: CAMKK1
CAMKK2 = system: CAMKK2
CASK = system: CASK
CDC2L1 = system: T1, CDC2L1
T1 construct: gene CDK11B

CDC2L2 = system: CDC2L2
CDC2L5 = system: T2, CDC2L5
T2 construct: gene CDK13

CDK11 = system: T3, CDK11
T3 construct: gene CDK19

CDK2 = system: CDK2
CDK3 = system: CDK3
CDK4-cyclinD1 = system: CDK4-cyclinD1
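Note: KINOMEscan kinase panel screen.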

Row | SMILES | %Inh (CAMKK1) [%] | %Inh (CAMKK2) [%] | %Inh (CASK) [%] | %Inh (CDC2L1) [%] | %Inh (CDC2L2) [%] | %Inh (CDC2L5) [%] | %Inh (CDK11) [%] | %Inh (CDK2) [%] | %Inh (CDK3) [%] | %Inh (CDK4-cyclinD1) [%]
1 | Cc1nnc(-c2ccc3ncc(-c4ccc(S(C)=O)cc4)n3c2)o1 (stereo not shown) | 24 | 46 | 0 | 0 | 0 | 25 | 17 | 0 | 2 | 8
2 | O=c1cc(N2CCOCC2)nc2n(Cc3cccc(F)c3)ccn12 [GSK2297430] | 25 | 3 | 0 | 3 | 6 | 0 | 0 | 7 | 1 | 0
3 | COc1cc2ncn(-c3cc(OCc4sccc4Cl)c(C(N)=O)s3)c2cc1OC [GSK448459] | 4 | 76 | 12 | 0 | 10 | 0 | 9 | 0 | 8 | 0
4 | Cc1cccc(-c2nc(Nc3ccc4ncsc4c3)c3ccccc3n2)n1 [GW867588] | 0 | 20 | 1 | 0 | 13 | 0 | 0 | 9 | 6 | 0
